Results on ten molecules are retold here after PubChem BioAssay (NCI).

The panel holds about 79,000 compounds, 15% with a hit somewhere; the sample as a whole holds those more often. Unmarked numbers belong to inactive results. The source made the active and inactive calls. Rule as the data show it: active = growth inhibition above about 70%; inactive = the rest.

Assay [1] in a line: NCI Yeast Anticancer Drug Screen. Data for the rad50 strain (AID 155).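 Also: 0% = growth of vehicle-only cultures of the same strain.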 Particulars: S. cerevisiae rad50 strain growth inhibition, hits give high values. The essentials:
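A DNA repair-deficient yeast mutant serves as the test organism; compound-induced growth inhibition is calculated against vehicle-treated cells.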

Assay [2] is described as follows: NCI Yeast Anticancer Drug Screen. Data for the mec2-1 strain (AID 157). The following applies: S. cerevisiae mec2-1 strain, hits give high values. A digest of the protocol:
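Mutant yeast (mec2-1) grown with compound; growth inhibition relative to vehicle control reported.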

A short description of assay [3]: NCI Yeast Anticancer Drug Screen. Data for the sgs1 mgt1 strain (AID 161).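 Also: 0% = growth of cultures given vehicle only.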 The following applies: S. cerevisiae sgs1 mgt1 strain, hits give high values. A digest of the protocol: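 Yeast cells carrying a defined DNA-repair defect were exposed to test compounds. Growth inhibition was measured relative to vehicle-treated controls.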
The nature of assay [4]: NCI Yeast Anticancer Drug Screen. Data for the cln2 rad14 strain (AID 165).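 Also: 0% = growth equal to vehicle treated cultures.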 Particulars: S. cerevisiae cln2 rad14 strain, hits give high values. The essentials:
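Readout is yeast growth inhibition versus vehicle-treated controls, using a strain with cln2 and rad14 alterations exposed to compound.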

The nature of assay [5]: NCI Yeast Anticancer Drug Screen. Data for the bub3 strain (AID 167). The following applies: S. cerevisiae bub3 mutant strain, hits give high values. The essentials:
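Inhibition values come from growth of compound-treated mutant yeast normalised to vehicle-treated controls.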

Assay [6] is described as follows: NCI Yeast Anticancer Drug Screen. Data for the mlh1 rad18 strain (AID 175). Particulars: S. cerevisiae mlh1 rad18 strain growth inhibition, hits give high values. The essentials:
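Genetically defined yeast (DNA repair-deficient) exposed to compounds; growth inhibition determined relative to vehicle.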

Setting [7] is: at 5.0 µM (retest, dose inferred, filed as 0.5).
Setting [8] is: at 50.0 µM (retest, dose inferred, filed as 5.0).

In the case of `CS(=O)(=O)OC1COC2C(I)COC12` (stereo not given), the growth inhibition in assay [1] (setting [7]) is -1%; in assay [1] (setting [8]), 55%; in assay [1] (at 50.0 µM), 7.85%; in assay [2] (setting [7]) it was 3%; in assay [2] (setting [8]) it was 58%; in assay [2] (at 50.0 µM), -11.8%. Besides, the growth inhibition in assay [3] (setting [7]) was -1%; in assay [3] (setting [8]), 83% (active); in assay [3] (at 50.0 µM) it was 1.85%; in assay [4] (setting [7]) it was 5%; in assay [4] (setting [8]) it was 30%; in assay [4] (at 50.0 µM) it was 13.7%. Also, the growth inhibition in assay [5] (setting [7]) was -1%; in assay [5] (setting [8]), 83% (active); in assay [5] (at 50.0 µM) it was 77.3% (active); in assay [6] (setting [7]), 2%; in assay [6] (setting [8]), 84% (active); in assay [6] (at 50.0 µM), 19.9%.

As for `O=C(O)/C(Cl)=C(\Cl)C(=O)Nc1cccc(C(F)(F)F)c1`, the growth inhibition in assay [1] (setting [7]) is 65%; in assay [1] (setting [8]), 99% (active); in assay [1] (at 50.0 µM), 99.5% (active); in assay [2] (setting [7]), 56%; in assay [2] (setting [8]), 100% (active); in assay [2] (at 50.0 µM), 99.7% (active). The growth inhibition in assay [3] (setting [7]) is 68%; in assay [3] (setting [8]), 100% (active); in assay [3] (at 50.0 µM), 99.7% (active); in assay [4] (setting [7]), 43%; in assay [4] (setting [8]), 99% (active); in assay [4] (at 50.0 µM), 99.3% (active). The growth inhibition in assay [5] (setting [7]) is 88% (active); in assay [5] (setting [8]), 99% (active); in assay [5] (at 50.0 µM) it was 99.6% (active); in assay [6] (setting [7]), 49%; in assay [6] (setting [8]) it was 99% (active); in assay [6] (at 50.0 µM) it was 99.5% (active).

With `[NH-]c1ccccc1[S-].[NH-]c1ccccc1[S-].[Zn]`, the growth inhibition in assay [1] (setting [7]) was 0%; in assay [1] (setting [8]), 99% (active); in assay [1] (at 50.0 µM), 99.3% (active); in assay [2] (setting [7]), 11%; in assay [2] (setting [8]), 100% (active); in assay [2] (at 50.0 µM), 99.6% (active). Also, the growth inhibition in assay [3] (setting [7]) was 18%; in assay [3] (setting [8]), 100% (active); in assay [3] (at 50.0 µM), 102% (active); in assay [4] (setting [7]) it was 7%; in assay [4] (setting [8]) it was 98% (active); in assay [4] (at 50.0 µM) it was 96.3% (active). The growth inhibition in assay [5] (setting [7]) is 14%; in assay [5] (setting [8]) it was 99% (active); in assay [5] (at 50.0 µM), 99.4% (active); in assay [6] (setting [7]) it was 19%; in assay [6] (setting [8]), 99% (active); in assay [6] (at 50.0 µM), 99.2% (active).

With `O=[N+]([O-])c1ccc(Cl)cc1C=NC12CC3CC(CC(C3)C1)C2`, the growth inhibition is 15% in assay [1] (setting [7]); 16% in assay [1] (setting [8]); 80.8% (active) in assay [1] (at 50.0 µM); 12% in assay [2] (setting [7]); 13% in assay [2] (setting [8]); 69% in assay [2] (at 50.0 µM). Further, the growth inhibition is 16% in assay [3] (setting [7]); 23% in assay [3] (setting [8]); 22.4% in assay [3] (at 50.0 µM); 3% in assay [4] (setting [7]); 14% in assay [4] (setting [8]); 8.55% in assay [4] (at 50.0 µM). For the same molecule, the growth inhibition in assay [5] (setting [7]) was 4%; in assay [5] (setting [8]), 9%; in assay [5] (at 50.0 µM), 4.2%; in assay [6] (setting [7]), 13%; in assay [6] (setting [8]), 15%; in assay [6] (at 50.0 µM), 54.6%.

Take `C/C=C/CC(C/C=C/C)C1CC[N-]CC1.C/C=C/CC(C/C=C/C)C1CC[N-]CC1.[Cl][Pt+2]([Cl])([Cl])[Cl]`: the growth inhibition in assay [1] (setting [7]) is 8%; in assay [1] (setting [8]) it was 88% (active); in assay [1] (at 50.0 µM), 97.3% (active); in assay [2] (setting [7]), -62%; in assay [2] (setting [8]), 78% (active); in assay [2] (at 50.0 µM), 98.8% (active). Besides, the growth inhibition was 3% in assay [3] (setting [7]); 91% (active) in assay [3] (setting [8]); 98.8% (active) in assay [3] (at 50.0 µM); 4% in assay [4] (setting [7]); 58% in assay [4] (setting [8]); 97.7% (active) in assay [4] (at 50.0 µM). In addition, the growth inhibition in assay [5] (setting [7]) was -3%; in assay [5] (setting [8]) it was 85% (active); in assay [5] (at 50.0 µM) it was 98% (active); in assay [6] (setting [7]), 7%; in assay [6] (setting [8]), 88% (active); in assay [6] (at 50.0 µM), 98.6% (active).

Turning to `CCOc1ncc(Cl)c(OCC)n1`, the growth inhibition in assay [1] (setting [7]) is 3%; in assay [1] (setting [8]), -5%; in assay [1] (at 50.0 µM) it was -25.4%; in assay [2] (setting [7]), -4%; in assay [2] (setting [8]), -2%; in assay [2] (at 50.0 µM), 35.9%. For the same molecule, the growth inhibition in assay [3] (setting [7]) was -1%; in assay [3] (setting [8]), -6%; in assay [3] (at 50.0 µM) it was -28.2%; in assay [4] (setting [7]), -7%; in assay [4] (setting [8]), 2%; in assay [4] (at 50.0 µM), -21.3%. Moreover, the growth inhibition was 1% in assay [5] (setting [7]); -3% in assay [5] (setting [8]); -12.7% in assay [5] (at 50.0 µM); 2% in assay [6] (setting [7]); -5% in assay [6] (setting [8]); -18.1% in assay [6] (at 50.0 µM).

`CCCCCCN(CCCCCC)CCC(=O)c1ccc2cc(Br)c3ccccc3c2c1`: the growth inhibition was 26% in assay [1] (setting [7]); 85% (active) in assay [1] (setting [8]); 98.6% (active) in assay [1] (at 50.0 µM); 38% in assay [2] (setting [7]); 95% (active) in assay [2] (setting [8]); 98.6% (active) in assay [2] (at 50.0 µM). Also, the growth inhibition in assay [3] (setting [7]) was 75% (active); in assay [3] (setting [8]), 94% (active); in assay [3] (at 50.0 µM), 97.9% (active); in assay [4] (setting [7]) it was 8%; in assay [4] (setting [8]), 87% (active); in assay [4] (at 50.0 µM) it was 96.8% (active). Moreover, the growth inhibition in assay [5] (setting [7]) is 20%; in assay [5] (setting [8]), 92% (active); in assay [5] (at 50.0 µM) it was 98.6% (active); in assay [6] (setting [7]), 43%; in assay [6] (setting [8]), 84% (active); in assay [6] (at 50.0 µM), 97.7% (active).

Regarding `CC(C)OC(=O)c1ccc(NCC2=CC(=O)C=CC2=O)cc1Cl`, the growth inhibition in assay [1] (setting [7]) was 53%; in assay [1] (setting [8]), 99% (active); in assay [1] (at 50.0 µM), 90.7% (active); in assay [2] (setting [7]), 44%; in assay [2] (setting [8]), 100% (active); in assay [2] (at 50.0 µM), 92.5% (active). Also, the growth inhibition in assay [3] (setting [7]) is 55%; in assay [3] (setting [8]), 100% (active); in assay [3] (at 50.0 µM), 91.2% (active); in assay [4] (setting [7]) it was 61%; in assay [4] (setting [8]) it was 100% (active); in assay [4] (at 50.0 µM), 91.2% (active). The growth inhibition in assay [5] (setting [7]) is 55%; in assay [5] (setting [8]), 100% (active); in assay [5] (at 50.0 µM) it was 88.9% (active); in assay [6] (setting [7]) it was 46%; in assay [6] (setting [8]), 99% (active); in assay [6] (at 50.0 µM) it was 91.7% (active).

`N#CSCCSC#N`: the growth inhibition in assay [1] (setting [7]) was 5%; in assay [1] (setting [8]), 95% (active); in assay [1] (at 50.0 µM), 76% (active); in assay [2] (setting [7]) it was -1%; in assay [2] (setting [8]), 93% (active); in assay [2] (at 50.0 µM), 82.5% (active). The growth inhibition in assay [3] (setting [7]) is 4%; in assay [3] (setting [8]) it was 91% (active); in assay [3] (at 50.0 µM), 87.2% (active); in assay [4] (setting [7]) it was 6%; in assay [4] (setting [8]) it was 86% (active); in assay [4] (at 50.0 µM), 40.3%. In addition, the growth inhibition in assay [5] (setting [7]) was 9%; in assay [5] (setting [8]) it was 96% (active); in assay [5] (at 50.0 µM), 81.8% (active); in assay [6] (setting [7]) it was 3%; in assay [6] (setting [8]) it was 95% (active); in assay [6] (at 50.0 µM), 83.7% (active).

For the molecule `CCCCN(CCCC)CCCCNc1ccc(C)c2sc3ccccc3c(=O)c12`, the growth inhibition in assay [1] (setting [7]) is 36%; in assay [1] (setting [8]) it was 99% (active); in assay [1] (at 50.0 µM), 98.7% (active); in assay [2] (setting [7]), 23%; in assay [2] (setting [8]), 98% (active); in assay [2] (at 50.0 µM), 99.2% (active). The growth inhibition in assay [3] (setting [7]) was 83% (active); in assay [3] (setting [8]), 98% (active); in assay [3] (at 50.0 µM), 98.8% (active); in assay [4] (setting [7]), 18%; in assay [4] (setting [8]), 98% (active); in assay [4] (at 50.0 µM), 98.3% (active). In addition, the growth inhibition in assay [5] (setting [7]) is 50%; in assay [5] (setting [8]) it was 98% (active); in assay [5] (at 50.0 µM) it was 98.8% (active); in assay [6] (setting [7]), 65%; in assay [6] (setting [8]) it was 98% (active); in assay [6] (at 50.0 µM), 99.2% (active).
